TSHR antagonist – Antagonists of the Thyroid Stimulating Hormone Receptor: HTS campaign | TSHR-expressing cells, TSH-stimulated cAMP HTRF, 2 h; stronger effect = lower value | activity change, negative = inhibition, % at 11.5 µM | 0.2% of 330,000 active;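 active means activity change below a set negative limit, meaning inhibition stronger than a set level, cut at about -70% in these data; inconclusive means activity change between two set negative limits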
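Antagonism was scored as loss of TSH-driven cAMP in TSHR cells, stimulated with 4nM TSH (EC80) for 2 hours at 37 deg C and detected by homogeneous HTRF competition immunoassay.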
RORgamma inh – qHTS for inhibitors of ROR gamma transcriptional activity; Nuclear receptor ROR-gamma (Mus musculus), P51450; Drosophila S2 Gal4-RORgamma UAS-luciferase reporter, 20 h; Potency, µM (titrated, usually from 53.6 µM), inactives show top-dose activity change, negative = inhibition, actives largely listed as inhibitors; 5.4% of 310,000 active; AID 2551, 2010; further: potency means the concentration at half of the fitted maximal effect; nearly all actives have a fitted effect of over 60% in size
Target sequence (P51450 whole entry, looked up, the tested form may be a part): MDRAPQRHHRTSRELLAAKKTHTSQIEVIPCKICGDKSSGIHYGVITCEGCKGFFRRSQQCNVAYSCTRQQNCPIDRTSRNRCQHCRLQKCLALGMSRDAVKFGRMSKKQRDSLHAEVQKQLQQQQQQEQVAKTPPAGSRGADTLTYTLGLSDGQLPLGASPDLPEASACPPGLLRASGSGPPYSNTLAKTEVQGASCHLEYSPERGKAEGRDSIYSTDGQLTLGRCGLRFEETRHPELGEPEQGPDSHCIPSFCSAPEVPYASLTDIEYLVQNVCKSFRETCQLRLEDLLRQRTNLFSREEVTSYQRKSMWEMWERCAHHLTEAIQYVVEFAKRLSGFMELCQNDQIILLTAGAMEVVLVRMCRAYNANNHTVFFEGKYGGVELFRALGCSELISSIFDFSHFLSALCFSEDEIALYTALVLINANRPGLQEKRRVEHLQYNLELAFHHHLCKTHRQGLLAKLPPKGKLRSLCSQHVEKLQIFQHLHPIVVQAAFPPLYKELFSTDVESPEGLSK
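Using a luciferase readout, inhibitors were identified by reduced reporter activity in Drosophila cells coexpressing a copper-inducible Gal4–ROR gamma fusion and UAS-driven Photinus luciferase, incubated 20 hr after 700 uM copper sulfate.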
Coupling enz – qHTS Assay for Inhibitors of Fructose-1,6-bisphosphate Aldolase from Giardia Lamblia: Coupling assay counterscreen; 0.67% of 290,000 active; coupling enzyme system counterscreen, AmpLite Red fluorescence; activity change, negative = inhibition, % at 58.2 µM, hits read low; in the data active means activity change below about -30%
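Counterscreen of the coupled detection system alone, without aldolase: glyceraldehyde-3-phosphate coupling enzymes plus AmpLite Red readout. Compounds at 57.5 uM final, 10 min RT preincubation, 20 min RT reaction, fluorescence 525/598 nm.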
VP16 counter – VP16 counterscreen qHTS for inhibitors of ROR gamma transcriptional activity | Potency, µM (doses to about 53.6 µM), without a hit: at the top dose activity, negative = inhibition, usual class: inhibitors | 3.5% of 310,000 active | Drosophila S2 Gal4-VP16 UAS-luciferase, luminescence, 20 h;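 further: Gal4-VP16 expression switched on by copper sulfate through the metallothionein promoter; potency means the concentration at half of the fitted maximal effect; nearly all actives have a fitted effect of over 50% in size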
ELG1 DNA repair – qHTS screen for small molecules that inhibit ELG1-dependent DNA repair in human embryonic kidney (HEK293T) cells expressing luciferase-tagged ELG1; 2.3% of 330,000 active; AID 504467, 2011; HEK293T ELG1-luciferase reporter, luminescence, 16 h; DNA damage induced by 5-fluorouridine; Potency, µM (titrated, usually from 46.1 µM), for inactives: at the highest dose activity change, negative = inhibition, usual class: inhibitors; further: potency means the concentration at half of the fitted maximal effect; nearly all actives have a fitted effect of over 55% in size
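Luminescence from the luciferase reporter, measured 30 min after ONE-Glo reagent at room temperature, was the read-out. Beforehand, 2,000 cells per well were exposed for 16 hr at 37 °C to 5-fluorouridine together with compound or vehicle.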
* marks the source's active call; other numbers are inactive results; ? = inconclusive; / = no result shown; ! = not active in a repeat. Most compounds without a hit are left out; they make up all but 8% or so of the library. Unless noted, the call rests on the fitted dose curve; in most records, active means well fitted curve in the direction sought with a large enough effect; inconclusive means small, poorly fitted or top-dose-only effect, or another doubt; inactive means no such curve, though single readings can be large; an effect the other way counts as inactive or inconclusive. On the % scale 0 is the no-effect control and ±100 the full control effect.

SMILES | TSHR antagonist | RORgamma inh | Coupling enz | VP16 counter | ELG1 DNA repair
CC(=O)Nc1cccc(C(=O)/C=C/c2ccc(Br)cc2)c1 | 3 | ? | -3 | ? | ?
COc1c(O)cccc1/C=N/NC(=O)Cn1ccnc1C | -2 | ? | -2 | -24% | 23µM*
COc1cc(NC(=S)NCCc2ccccc2)c(OC)cc1NC(=O)C(C)C | -5 | ? | 0 | -28% | -17%
O=C(Nc1ccc(F)cc1)c1ccc(Br)c(S(=O)(=O)N2CCOCC2)c1 | -26 | ? | -4 | -5% | 15µM*
CCNC(=S)NN=C1c2ccccc2-c2ccccc21 | -2 | 1.8µM* | -3 | 3.2µM* | ?
OCC(O)C(O)C(O)CO (stereo not drawn) | / | -12% | 0 | ? | /
COc1ccc2c(C)nc(Nc3nc(-c4ccccc4)cc(=O)[nH]3)nc2c1 | -14 | 4.5µM* | 2 | 4µM* | 4.1µM*
CC1Cc2cc(S(=O)(=O)N3CCC(C(=O)N(C)Cc4ccccc4)CC3)ccc2N1C(=O)C1CC1 (stereo not drawn) | 5 | 24% | 0 | -8% | 21µM*
CNc1nc(C#N)nc(Nc2ccccc2)n1 | / | / | 0 | ? | /
O=C(Nc1cccc(F)c1)N1CC[C@@]2(CCCN(S(=O)(=O)c3ccccc3)C2)C1 | / | 4% | 0 | -11% | /
O=C(/C=C/c1ccc(O)cc1)c1ccc(O)cc1O | -16 | 1.8µM*! | -1 | ? | ?
CCC(NC(=O)Nc1nnc(C(F)(F)F)s1)(C(F)(F)F)C(F)(F)F | -87* | ? | -10 | 3.5µM* | 23µM*
O=C(NCCCCNC(=O)c1ccco1)c1ccco1 | 8 | 1% | 0 | -6% | 9%
O=C(N/C(=C\c1ccccc1)C(=O)N1CCOCC1)c1cccc(Br)c1 | -42 | 6% | -3 | 2% | ?
CCOc1ccc(-c2csc(Cn3c(CN4CCN(C)CC4)nc4ccccc4c3=O)n2)cc1 | 8 | ? | -5 | -20% | 21µM*
CC(=O)Nc1nc2ccccc2n1Cc1ccccc1 | -8 | 2.2µM* | -1 | 5.6µM* | 34%
c1ccc2oc(-c3csc(NCC4CCCO4)n3)cc2c1 (stereo not drawn) | -14 | 7.9µM* | 1 | ? | ?
Cc1ccc2c(c1[N+](=O)[O-])C(=O)c1ccccc1C2=O | / | 0% | / | ? | /
COc1ccc(N(CC(=O)N2CCC(C(N)=O)CC2)S(=O)(=O)c2ccccc2)cc1 | -10 | -12% | 4 | -1% | 7%
COc1ccc(-n2c(-c3ccc(Cl)cc3)c[nH]c2=S)cc1 | -23 | 0.45µM* | 4 | 2.8µM* | 0%
O=[N+]([O-])c1cc(S(=O)(=O)NCCN2CCOCC2)ccc1Sc1nnnn1-c1ccccc1 | 13 | 11µM* | -19 | 20µM* | ?
S=c1[nH]nc(-c2ccc(Cl)cc2)n1/N=C/c1cccs1 | 1 | 3.5µM* | 6 | -20% | 0%
CCCCC1=CC2=CC(=O)C(C)(OC(=O)CC)C(=O)C2=CN1Cc1ccc2c(c1)OCO2 (stereo not drawn) | 1 | -2% | -1 | 0% | -1%
CCOc1ccccc1NC(=O)CCNS(=O)(=O)c1cccc2nonc12 | 3 | -14% | -2 | 2% | -11%
Cc1ccc2c(c1)-n1c(nc3cc(Cl)ccc3c1=O)C(Cc1ccccc1)NC2=O (stereo not drawn) | -2 | / | / | / | ?
SMILES | TSHR antagonist | RORgamma inh | Coupling enz | VP16 counter | ELG1 DNA repair
COc1ccc(NC(=O)CN(C)C(=O)c2ccc(=O)[nH]c2)cc1 | 11 | ? | -2 | ? | ?
Cc1[nH]c(=O)[nH]c1C(=O)CCCCC(=O)O | -4 | -7% | 4 | -3% | 16%
COc1ccccc1NC(=O)C(=O)N/N=C/c1cccs1 | 1 | 2µM* | 1 | 3.2µM* | ?
Cc1nnc(SCC(=O)NNC(=O)c2ccc(F)cc2)n1Cc1ccccc1 | 3 | / | / | / | 12%
CCOC(CNC(=O)c1cccn2c(=O)c3cc(Cl)ccc3nc12)OCC | 27 | -25% | -6 | 1% | 23µM*
O=C(CSc1nnc(CNC(=O)c2c(F)cccc2F)o1)NCc1ccccc1Cl | 19 | 19% | 0 | 2% | -26%
CCN1C(=O)/C(=C\c2cccs2)C(C(=O)OC)=C1C | -4 | -30% | 2 | -3% | ?
NC(=S)n1[nH]c(-c2ccc([N+](=O)[O-])cc2)c(N=Nc2ccccc2[N+](=O)[O-])c1=O | 6 | ? | 2 | -13% | ?
CN(C)Cc1nc2c(c(=O)[nH]1)C1(CCCCC1)Cc1ccccc1-2 | 2 | 2.5µM* | 1 | 5µM* | -21%
COCCOC(=O)C1=C(C)NC(SCC(=O)NC(C)(C)C)=C(C#N)C1c1ccco1 (stereo not drawn) | -2 | 2% | -5 | 4% | ?
C/C(=N/O)c1c(O)c(C)c(-c2ccccc2)n(-c2ccccc2)c1=O | -3 | 5.6µM* | 3 | 5.6µM* | -5%
Cc1ccc(C)c(C(=O)COc2ccc(C)nc2[N+](=O)[O-])c1 | 12 | ? | -3 | ? | 9%
N#CCCn1c(=O)c(-c2cc(F)cc(F)c2)nc2cnc(Nc3ccccc3)nc21 | / | 11% | -1 | -2% | /
Cc1cccc(Cl)c1NC(=O)N1CCN(c2ccnc3cc(Cl)ccc23)CC1 | -3 | 8% | 1 | -4% | 18µM*
CCn1nnc2cc(C(=O)NCCc3ccccc3F)ccc21 | 6 | ? | 0 | 11µM* | ?
Cc1noc(C)c1C(=O)OCC(=O)NCc1ccc(Cl)cc1 | -4 | / | / | / | 17%
Cc1ccc(C2C(C#N)=C(N)Oc3c2oc(CO)cc3=O)o1 (stereo not drawn) | -1 | -28% | -38* | -6% | 5%
CC(CC(O)C1OC1(C)C)C1CCC2(C)C3=CCC4C(C)(C)C(=O)CCC4(C)C3CC[C@@]12C (stereo partly drawn) | / | 6% | -1 | ? | /
COc1ccccc1-c1noc(CCC(=O)Nc2cccc(C)c2)n1 | 3 | 39% | 2 | 3% | -1%
CCOc1cc(NC(=S)NC)c(OCC)cc1NC(=O)c1cccs1 | -2 | 8.9µM* | -3 | ? | -15%
Cc1cc(C(=O)O)cc(S(=O)(=O)NNC(=O)c2cccs2)c1C | 0 | -13% | 0 | -6% | 6%
CCn1nnc(-c2ccccc2NC(=O)c2cc(OC)c(OC)c(OC)c2)n1 | -14 | -45% | -3 | -10% | 16µM*
